Most compounds without a hit are left out; they make up all but 6% or so of the library.
D1 ag: agonists of human D1 dopamine receptor. AID 504660. activation, % at 2 µM. hit rate 1% among 360,000. HEK293 T-REx D1 cells, calcium flux, agonist mode; in the data active = activation above about 30%
Target sequence (P21728 whole entry, looked up): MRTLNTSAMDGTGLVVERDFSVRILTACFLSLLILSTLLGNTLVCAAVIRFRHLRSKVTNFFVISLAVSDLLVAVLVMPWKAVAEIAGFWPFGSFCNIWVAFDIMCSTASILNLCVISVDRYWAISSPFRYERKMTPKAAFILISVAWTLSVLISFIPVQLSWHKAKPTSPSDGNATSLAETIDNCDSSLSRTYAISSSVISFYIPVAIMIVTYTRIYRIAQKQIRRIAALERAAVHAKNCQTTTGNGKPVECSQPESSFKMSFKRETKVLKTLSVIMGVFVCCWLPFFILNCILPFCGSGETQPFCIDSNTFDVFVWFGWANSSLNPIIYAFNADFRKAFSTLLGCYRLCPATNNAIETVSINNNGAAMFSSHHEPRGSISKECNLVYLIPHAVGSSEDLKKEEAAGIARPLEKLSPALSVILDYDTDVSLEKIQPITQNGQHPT
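Tetracycline-induced HEK293 TREx D1 cells, force-coupled to calcium signalling, were dye-loaded with a no-wash calcium kit. Compound was pin-added after a 10 s baseline. Fluorescence was read kinetically at 1 cycle/s for 180 s, with calcium rises flagged as agonism.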
D3 ag: agonists of human D3 dopamine receptor; P35462; D3R DiscoveRx beta-arrestin cells, luminescence, 90 min; max activation, %; hit rate 0.58% among 410,000; in the data active = max activation above about 30%
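Agonist mode: compounds and dopamine controls were applied to plated cells for 90 min at 37 degrees C after an overnight attachment at 1500 cells/well. Luminescent read-out followed 30 - 60 minutes at room temperature with DiscoveRx detection reagent.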
D1 PAM: enhances dopamine response at the human D1 receptor. P21728. HEK293 TREx D1 cells, calcium flux, dopamine EC20 potentiation. potentiation, % at 10 µM. hit rate 0.036% among 360,000; in the data active = potentiation above about 30%
D1 antag: antagonists of human D1 dopamine receptor; HEK293 TREx D1 cells, calcium flux, dopamine EC80; active compounds read low; activity change, negative = inhibition, % at 10 µM; hit rate 3.2% among 360,000; AID 504652; in the data active = activity change below about -30%
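Inducible Hek293 Trex D1 cells (tetracycline, overnight, 30 C). Calcium dye 30–90 min RT. Antagonist mode: EC80 dopamine added after 180 s compound read.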
D3 antag: blocks the human D3 dopamine receptor. hit rate 2.5% among 360,000. AID 652054. D3R cells, DiscoveRx beta-arrestin luminescence, antagonist mode; active compounds read low. max response, negative = inhibition, %; in the data active = max response below about -50%; inconclusive = no clear call, values can overlap the other calls
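Cells plated overnight at 1500 cells/well, then exposed to library compounds with dopamine controls for 90 minutes at 37 degrees C. DiscoveRx reagent added for 30–60 minutes at room temperature; luminescence read, quantitative HTS format.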
A number is an active result; 0 = inactive; ? = inconclusive; - = not tested or not shown.

SMILES	D1 ag	D3 ag	D1 PAM	D1 antag	D3 antag
CCOC(=O)C1C(=O)C=C(/C=C/c2ccc(N(C)C)cc2)CC1c1ccccc1 (stereo not drawn)	230	0	0	0	0
CC(C)C1NCCc2c1sc1ccccc21 (stereo not drawn)	-	0	-	-	-61.2
COc1ccc(CNC(=O)c2ccc3nc(CCc4ccccc4)oc3c2)cc1OC	0	0	0	0	-
Cc1[nH]n(-c2ccccc2)c(=O)c1/C=N/O	0	0	0	0	0
Cc1cc(C)nc(SCC(=O)Nc2cccc(S(=O)(=O)N(C)C)c2)n1	0	0	0	-30.5	0
O=C(/C=C/c1cccc(Cl)c1)c1ccc([N+](=O)[O-])o1	0	0	0	0	-84
C=CCNC(=S)NNC(=O)c1cccn(Cc2ccc(Cl)cc2)c1=O	0	0	0	0	-66.5
COC(F)(F)C(Cl)Cl	-	0	-	-	-
COc1ccc2c(c1)CO[C@]21O[C@H](CCO)C[C@H](O)[C@H]1O	-	0	-	-	-69.4
COC(=O)c1c(-c2ccc(OC)cc2)sc2ccccc12	0	-	0	-	-
CN(CCOc1ccccc1)CCOc1ccccc1	0	0	0	0	-87.4
CCN1CCN(c2ccc(NC(=O)c3cccc(OCc4ccccc4)c3)cc2)CC1	39	0	0	0	?
CCN(CC)CCNC(=O)c1ccc(N2CCCCC2)c(NS(=O)(=O)c2ccc(C)cc2)c1	0	0	0	0	-82
Cc1cc(C(=O)NN)c2cc(Br)ccc2n1	0	0	0	-35	0
COc1cc2c(=O)n(CCCN3CCOCC3)c(=S)[nH]c2c(OC)c1OC	0	0	0	0	-83
CCc1ccc(N(C(=O)c2csnn2)C(C(=O)NC(C)(C)CC)c2ccccn2)cc1 (stereo not drawn)	0	0	0	-66	0
S=C(NCC1CCCO1)N1CCN(c2cccc(Cl)c2)CC1 (stereo not drawn)	0	0	0	0	0
C(=C\c1ccccc1)/CN1CCN(C(c2cc3ccccc3o2)c2nnnn2C2CCCCC2)CC1 (stereo not drawn)	-	0	-	-	-76
CCN(CC)S(=O)(=O)c1ccc2oc(SCC(=O)NC3CC3)nc2c1	0	0	0	0	0
CCN(c1ccccc1)S(=O)(=O)c1cc(NC(=O)CN2CCN(C)CC2)ccc1Cl	-	0	-	-	0
COc1ccc(C=C(C(C)=O)C(C)=O)cc1OC	0	0	0	0	-50
COc1ccc(/C=C/C(=O)c2ccc([N+](=O)[O-])o2)cc1OC	0	0	0	0	?
CC[C@H](C)[C@H]1CNC(=S)N1CC1CCN(CCCC2CCCC2)CC1	-	0	-	-	-77.8
O=C(Nc1cccc(Cl)c1)Nc1csc([N+](=O)[O-])c1	0	0	0	-47	0
Cc1nc2ccc(N)cc2c(=O)n1Cc1ccc(Cl)cc1	0	0	0	0	0
SMILES	D1 ag	D3 ag	D1 PAM	D1 antag	D3 antag
COc1ccc(Nc2c(C)cccc2C)cc1	0	0	0	-38.4	0
O=C(Nc1nc(-c2ccccc2)cs1)C1CCCO1 (stereo not drawn)	0	0	0	0	-91
CCOC(=O)c1cc(S(=O)(=O)Nc2cc(F)ccc2C)[nH]n1	0	0	0	0	-
O=C(c1nc2ccccn2c1CNCCCn1ncc2ccccc21)N1CCCC1	0	0	0	0	0
Cc1ccc(S/C=C\C(=O)c2ccccc2)cc1	0	0	0	0	-53
O=C(CSc1nc2ccccc2c(=O)n1-c1ccc(F)cc1)Nc1ccc(Cl)c(S(=O)(=O)N2CCOCC2)c1	0	0	0	-52	0
O=C(c1ccc(F)cc1)N1CCN(C2CCC(c3ccccc3)CC2)CC1 (stereo not drawn)	0	0	0	-41	0
COc1ccc(S(=O)(=O)Nc2ccc(CC#N)cc2)cc1	0	0	0	-33	0
CC1CN(C(=O)Nc2ccc(C(=O)NCc3ccccc3F)cc2)c2ccccc2S1 (stereo not drawn)	0	0	0	0	-
O=C(Cc1ccc(Cl)cc1)Nc1ccc(S(=O)(=O)N2CCOCC2)cc1	34.0	0	0	0	0
Cc1nn(CC(=O)NCc2cccc(Br)c2)c(=O)c2c1sc1ccccc12	0	0	0	0	-
N#CCCN(C(=O)COC(=O)CCc1c[nH]c2ccccc12)c1ccc(F)cc1	0	0	0	0	0
Cc1cccc(-n2ncc3c(NC4CCCCC4)ncnc32)c1	0	0	0	0	0
C#CCNC(=O)C1=C[C@H](c2ccc(C(F)(F)F)cc2)[C@@H](CCCO)[C@H](OCC)O1	0	34	0	0	0
Cc1cccc(CCNC(=O)c2sc3nc4n(c(=O)c3c2C)CCCC4)c1	32.3	0	0	0	-
COc1nc(Cc2ccc(Cl)cc2)nc2ccccc12	0	0	0	0	0
COc1ccc(NC(=O)c2cc(-c3ccc(F)cc3C)n[nH]2)cc1OC	-	0	-	-	0
CCn1nc(C)cc1-c1nnc(SCC(=O)Nc2ccccc2)n1CCCOC	0	0	0	0	0
CN1CCN(c2ccc(NC(=O)c3cccc(S(=O)(=O)N4CCCC4)c3)cc2)CC1	0	0	0	-34	0
OCc1ccccn1	-	0	-	-	-
CCCc1ccc(S(=O)(=O)NCC2CCCN2CC)cc1 (stereo not drawn)	0	0	0	0	0
CCOC(=O)c1sc2c(c1C)c(=O)n(CCO)c(=O)n2Cc1ccccc1	0	0	0	0	0
CC1=CN2C(=N)/C(=C/c3ccco3)C(=O)N=C2S1	0	0	0	0	-59.7
CC1(C(=O)Nc2ccc3c(c2)OCO3)CCN1C(=O)Cc1cccs1 (stereo not drawn)	-	0	-	-	-102
O=C(COc1ccccc1)Nc1c(C(=O)N2CCN(c3ccc(F)cc3)CC2)oc2ccccc12	0	0	0	-31	-
SMILES	D1 ag	D3 ag	D1 PAM	D1 antag	D3 antag
Cc1ccc(-c2nc3ccc(C)cn3c2Cc2ccsc2)cc1	-	0	-	-	0
COc1ccc(OC)c(NC(=O)COC(=O)c2n[nH]c3ccccc23)c1	0	0	-	-39	0
Cc1ccc(C(=O)Nc2ccccc2N2CCCC2)s1	0	0	0	0	0
CCOC(=O)c1sc(NC(=O)CSc2nc3c(cc2C#N)CCCCCC3)c(C#N)c1C	42	0	0	0	0
O=C(Nc1ccc(C(F)(F)F)cc1Cl)c1ccc(Cn2cc(Br)cn2)o1	0	0	0	0	-75.3
CC(C)C(O)(C#CCN1CCCCC1)c1ccccc1 (stereo not drawn)	0	0	0	0	-71
CC1CCC(NC(=O)COc2ccccc2C(N)=O)CC1 (stereo not drawn)	0	0	0	0	0
O=C(Nc1sc2c(c1C(=O)O)CCCCC2)c1ccccc1	0	0	0	0	0
